# According to PubChem BioAssay (EPA / NIEHS):
# Several values for one entry are separate records, joined by “and”; a condition that tells them apart may be missing. Identical values can stand only once. Results filed as inconclusive are left out. Activity calls are given as the source filed them. How the source made its calls, unless noted: active means hit-call score of the fitted dose curve at least 0.9, where 1 is the maximum; inconclusive means response in the unintended direction; inactive means score below 0.9.
# Experiments:
# [1] = read-out: xenobiotic metabolism (CYP1A1), CYP1A1 (gene 1543); assay: CLD_CYP1A1_6hr: CellzDirect (CLD) Gene Expression Assay for xenobiotic metabolism (CYP1A1) at 6 hours (AID 2283661);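 on AC50: potency for transcript induction above DMSO vehicle baseline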
# In short: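 Read-out 6 h post-dose: qNPA chemiluminescent quantitation of transcript induction against 0.2% DMSO. Cells were cultured primary human hepatocytes from two separate donor preparations; phase-contrast morphology annotated apparent cytotoxicity.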
# [2] = Tanguay_ZF_120hpf_TR_legacy: (Legacy) Oregon State University Tanguay Lab 120 Hour Post-fertilization zebrafish Assay for Touch Response (AID 2283667)
# In short: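 Binary touch-response endpoint in larvae at 120 hpf after static waterborne exposure from embryo stage (28°C, 0.64% DMSO vehicle, 5 uM trimethyltin chloride as positive control); embryos dead at 24 or 120 hpf excluded; fitted as gain versus DMSO.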
# [3] = read-out: glucuronosyltransferase (UGT1A1), UGT1A1 (gene 54658); assay: CLD_UGT1A1_6hr: CellzDirect (CLD) Gene Expression Assay for glucuronosyltransferase (UGT1A1) at 6 hours (AID 2283672)
# In short: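 UGT1A1 mRNA induction, read by quantitative nuclease protection assay, 6 h after dosing primary human hepatocytes (two donors, 0.2% DMSO vehicle). Gain of signal fitted relative to vehicle.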
# [4] = read-out: xenobiotic metabolism (CYP1A1), CYP1A1 (gene 1543); assay: CLD_CYP1A1_24hr: CellzDirect (CLD) Gene Expression Assay for xenobiotic metabolism (CYP1A1) at 24 hours (AID 2283673);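 further: CYP1A1 mRNA level by quantitative nuclease protection with chemiluminescence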
# In short: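 Transcript levels were read at 24 h by qNPA chemiluminescence in human liver primary cells. Cells got daily fresh dosing at multiple concentrations (vehicle 0.2% DMSO). Induction fitted upward against DMSO; phase-contrast cytotoxicity annotated.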
# [5] = CLD_ACTIN_6hr: CellzDirect (CLD) Gene Expression Assay for Baseline Control (Actin) at 6 hours (AID 2283676);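 further: active means increased actin mRNA relative to DMSO vehicle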
# In short: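 Baseline actin transcript level measured by qNPA (S1 nuclease protection, chemiluminescence) in human hepatocyte cultures 6 h after chemical exposure; 0.2% DMSO vehicle as reference, cytotoxicity noted from morphology.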
# [6] = read-out: Cytochrome P450 2C19 (Homo sapiens) (UniProt P33261); assay: CLD_CYP2C19_6hr: CellzDirect (CLD) Gene Expression Assay for xenobiotic metabolism (CYP2C19) at 6 hours (AID 2283678)
# In short: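 CYP2C19 transcript induction was quantified by quantitative nuclease protection assay with chemiluminescent read-out, 6 h after dosing. Cells were primary human hepatocytes from two donor preparations, given fresh dosing solutions daily in 0.2% DMSO vehicle. Activity was relative to DMSO.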
# [7] = CCTE_Padilla_ZF_144hpf_TERATOSCORE: (Legacy) CCTE's 144 Hour Post-fertilization zebrafish Assay Teratoscore, Padilla Lab (AID 2283679; active means hit-call score of the fitted dose curve at least 0.9, where 1 is the maximum; inactive means score below 0.9;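 on AC50: zebrafish embryos with chorions exposed by immersion from 6-8 hpf to 5 dpf with daily renewal; teratogenicity score from eye scoring of death hatching and malformations at 144 hpf; higher score means more developmental defects relative to DMSO baseline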)
# In short: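 Larvae scored by eye at 144 hpf for death, hatching and malformations after a day in clean Hanks'. Before that, daily-renewed exposure at 80 uM (0.4% DMSO, 26C) from roughly 6-8 hpf through 5 dpf, 4 embryos per chemical.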
# [8] = read-out: xenobiotic metabolism (CYP1A2), CYP1A2 (gene 1544); assay: CLD_CYP1A2_24hr: CellzDirect (CLD) Gene Expression Assay for xenobiotic metabolism (CYP1A2) at 24 hours (AID 2283683)
# In short: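 CYP1A2 mRNA induction measured by quantitative nuclease protection (chemiluminescent) in human primary hepatocytes 24 h after multi-concentration chemical dosing with daily fresh solutions. DMSO (0.2%) baseline; positive-direction fitting; morphology-based cytotoxicity noted.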
# [9] = read-out: ABC Transporter (ABCB1), ABCB1 (gene 5243); assay: CLD_ABCB1_24hr: CellzDirect (CLD) Gene Expression Assay for ABC Transporter (ABCB1) at 24 hours (AID 2283684)
# In short: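 ABCB1 mRNA induction versus 0.2% DMSO vehicle was read by qNPA chemiluminescence at 24 h. Cultured human hepatocytes from two donor preparations received daily fresh dosing, and phase-contrast cytotoxicity calls were annotated alongside the data.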
# [10] = read-out: Cytochrome P450 2B6 (Homo sapiens) (UniProt P20813); assay: CLD_CYP2B6_24hr: CellzDirect (CLD) Gene Expression Assay for xenobiotic metabolism (CYP2B6) at 24 hours (AID 2283686)
# In short: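 qNPA chemiluminescent measurement of mRNA at 24 hours in human primary hepatocyte cultures from two donor preparations, with daily fresh dosing and 0.2% DMSO vehicle as baseline. Morphology-based cytotoxicity flagged yes/no.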
# [11] = read-out: Cytochrome P450 2C19 (Homo sapiens) (UniProt P33261); assay: CLD_CYP2C19_24hr: CellzDirect (CLD) Gene Expression Assay for xenobiotic metabolism (CYP2C19) at 24 hours (AID 2283687);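 further: activity means mRNA induction above DMSO vehicle baseline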
# In short: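 CYP2C19 mRNA was quantified by qNPA chemiluminescence after 24 h of daily dosing of cultured human primary hepatocytes from two donors; vehicle was 0.2% DMSO, and increases over DMSO baseline were fitted.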
# [12] = read-out: Cytochrome P450 2C9 (Homo sapiens) (UniProt P11712); assay: CLD_CYP2C9_24hr: CellzDirect (CLD) Gene Expression Assay for xenobiotic metabolism (CYP2C9) at 24 hours (AID 2283688)
# In short: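 Induction of CYP2C9 mRNA was quantified by quantitative nuclease protection assay (chemiluminescence), gain of signal versus 0.2% DMSO vehicle, 24 h after dosing. Human primary hepatocytes (two donors) received fresh chemical daily at multiple concentrations; morphology-based cytotoxicity flagged yes/no.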
# [13] = read-out: Cytochrome P450 3A4 (Homo sapiens) (UniProt P08684); assay: CLD_CYP3A4_24hr: CellzDirect (CLD) Gene Expression Assay for xenobiotic metabolism (CYP3A4) at 24 hours (AID 2283689)
# In short: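 CYP3A4 mRNA induction read by quantitative nuclease protection (chemiluminescence) 24 hr after dosing. Cultured human hepatocytes (two donor preparations) treated daily, vehicle 0.2% DMSO; phase-contrast morphology annotates cytotoxicity.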
# [14] = read-out: ABC Transporter (ABCB11), ABCB11 (gene 8647); assay: CLD_ABCB11_6hr: CellzDirect (CLD) Gene Expression Assay for ABC Transporter (ABCB11) at 6 hours (AID 2283675);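 further: hits raise ABCB11 mRNA level so AC50 marks induction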
# In short: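 Read-out was ABCB11 mRNA gain of signal by quantitative nuclease protection assay, relative to 0.2% DMSO vehicle, 6 h post-dose. Cells were primary human hepatocytes from two donors, treated across multiple concentrations; phase-contrast cytotoxicity noted yes/no.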
# [15] = read-out: Cytochrome P450 2B6 (Homo sapiens) (UniProt P20813); assay: CLD_CYP2B6_6hr: CellzDirect (CLD) Gene Expression Assay for xenobiotic metabolism (CYP2B6) at 6 hours (AID 2283677);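 further: actives raise CYP2B6 transcript above DMSO baseline so AC50 marks an inducer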
# In short: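 CYP2B6 transcript levels, read by chemiluminescent qNPA, were fitted for increase versus DMSO baseline; cultured human liver hepatocytes from two donor preparations were harvested 6 h after exposure to test chemicals at multiple concentrations.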
# [16] = read-out: HMG-CoA synthase (HMGCS2), HMGCS2 (gene 3158); assay: CLD_HMGCS2_6hr: CellzDirect (CLD) Gene Expression Assay for HMG-CoA synthase (HMGCS2) at 6 hours (AID 2283682);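 further: actives raise HMGCS2 transcript above the 0.2% DMSO vehicle baseline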
# In short: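 HMGCS2 transcript induction read by quantitative nuclease protection with chemiluminescence, 6 h after dosing of primary human hepatocytes. Baseline was 0.2% DMSO vehicle; phase-contrast morphology gave a yes/no cytotoxicity annotation.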
# [17] = read-out: organic anion transporter (SLCO1B1), SLCO1B1 (gene 10599); assay: CLD_SLCO1B1_24hr: CellzDirect (CLD) Gene Expression Assay for organic anion transporter (SLCO1B1) at 24 hours (AID 2283690)
# In short: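 SLCO1B1 mRNA induction read at 24 h by quantitative nuclease protection assay (chemiluminescence), analyzed against DMSO baseline. Human hepatocyte cultures from separate donors received fresh dosing solutions daily; vehicle 0.2% DMSO; cytotoxicity flagged by phase-contrast morphology.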
# [18] = tested on: Thyroperoxidase (TPO), gene 54314; assay: CCTE_Simmons_AUR_rTPO: CCTE's Amplex UltraRed Assay for Thyroperoxidase (TPO) Inhibition, Simmons Lab (AID 2283662)
# In short: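 Rat thyroid microsomes (5 ug protein) were incubated with test compound (8 concentrations, 5 nM–87.5 uM final, 0.5% DMSO), 25 uM Amplex UltraRed and 300 uM H2O2 in 200 mM phosphate buffer for 30 min at 37C in the dark; fluorescence read at 544/590 nm.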
# Cytochrome P450 2C19 (Homo sapiens), sequence (P33261 whole entry, looked up): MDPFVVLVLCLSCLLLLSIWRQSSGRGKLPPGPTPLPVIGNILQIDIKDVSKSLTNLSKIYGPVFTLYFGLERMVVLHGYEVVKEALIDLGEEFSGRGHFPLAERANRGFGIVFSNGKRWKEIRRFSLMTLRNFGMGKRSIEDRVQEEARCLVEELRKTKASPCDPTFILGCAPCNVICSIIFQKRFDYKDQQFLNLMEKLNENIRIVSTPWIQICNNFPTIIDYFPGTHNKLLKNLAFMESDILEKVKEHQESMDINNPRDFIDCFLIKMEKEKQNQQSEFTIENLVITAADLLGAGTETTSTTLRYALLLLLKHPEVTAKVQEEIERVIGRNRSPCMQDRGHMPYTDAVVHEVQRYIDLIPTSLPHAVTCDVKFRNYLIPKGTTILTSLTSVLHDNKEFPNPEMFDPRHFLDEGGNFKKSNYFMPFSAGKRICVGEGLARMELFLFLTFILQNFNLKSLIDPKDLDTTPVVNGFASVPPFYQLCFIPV
# Cytochrome P450 3A4 (Homo sapiens), sequence (P08684 whole entry, looked up): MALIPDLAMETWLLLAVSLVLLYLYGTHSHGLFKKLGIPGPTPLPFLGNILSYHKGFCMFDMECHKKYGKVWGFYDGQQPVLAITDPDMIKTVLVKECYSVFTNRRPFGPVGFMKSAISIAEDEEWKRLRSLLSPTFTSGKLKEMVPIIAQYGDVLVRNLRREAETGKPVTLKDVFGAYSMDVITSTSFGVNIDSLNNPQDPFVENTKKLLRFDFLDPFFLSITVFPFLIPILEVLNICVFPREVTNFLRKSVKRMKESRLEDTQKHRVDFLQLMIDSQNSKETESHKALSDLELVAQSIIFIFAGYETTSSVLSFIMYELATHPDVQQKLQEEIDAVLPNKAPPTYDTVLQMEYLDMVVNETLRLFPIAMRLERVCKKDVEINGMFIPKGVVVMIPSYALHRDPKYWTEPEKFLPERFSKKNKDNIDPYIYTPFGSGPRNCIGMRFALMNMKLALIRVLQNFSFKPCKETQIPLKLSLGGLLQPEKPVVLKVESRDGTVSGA
compound,measurement,setting,value
COc1nc(NC(C)C)nc(NC(C)C)n1,AC50,[1],3.97 µM (active)
same,outcome,[2],inactive
same,outcome,[3],inactive
same,AC50,[4],3.47 µM (active)
same,outcome,[5],inactive
same,outcome,[6],inactive
same,outcome,[7],inactive
same,AC50,[8],3.61 µM (active)
same,outcome,[9],inactive
same,outcome,[10],inactive
same,outcome,[11],inactive
same,outcome,[12],inactive
same,AC50,[13],1.9 µM (active)
CCOc1cc(Oc2ccc(C(F)(F)F)cc2Cl)ccc1[N+](=O)[O-],outcome,[2],inactive
same,outcome,[3],inactive
same,AC50,[4],4.84 µM (active)
same,outcome,[14],inactive
same,AC50,[15],2.75 µM (active)
same,AC50,[7],13 µM (active)
same,outcome,[16],inactive
same,AC50,[8],5.69 µM (active)
same,outcome,[10],inactive
same,AC50,[13],20 µM (active)
same,outcome,[17],inactive
CCCN(CCC)c1c([N+](=O)[O-])cc(S(N)(=O)=O)cc1[N+](=O)[O-],outcome,[18],inactive
same,outcome,[2],inactive
same,outcome,[3],inactive
same,AC50,[4],4.81 µM (active)
same,outcome,[14],inactive
same,AC50,[7],15.8 µM (active) and 15.6 µM (active)
same,outcome,[16],inactive
same,outcome,[9],inactive
same,outcome,[12],inactive
same,AC50,[13],11.1 µM (active)
C#CCOS(=O)OC1CCCCC1Oc1ccc(C(C)(C)C)cc1 (centres undefined),AC50,[1],3.67 µM (active)
same,outcome,[2],inactive
same,outcome,[3],inactive
same,AC50,[4],20 µM (active)
same,outcome,[14],inactive
same,outcome,[5],inactive
same,AC50,[7],0.22 µM (active)
same,outcome,[16],inactive
same,AC50,[8],3.11 µM (active)
same,outcome,[9],inactive
same,AC50,[10],3.2 µM (active)
same,outcome,[12],inactive
same,AC50,[13],1.89 µM (active)
same,outcome,[17],inactive
CS/C(C)=N/OC(=O)N(C)SN(C)C(=O)O/N=C(\C)SC,outcome,[1],inactive
same,outcome,[2],inactive
same,outcome,[4],inactive
same,outcome,[14],inactive
same,outcome,[5],inactive
same,outcome,[6],inactive
same,AC50,[7],32.7 µM (active)
same,outcome,[9],inactive
same,outcome,[11],inactive
same,outcome,[12],inactive
O=C(O)COc1nc(Cl)c(Cl)cc1Cl,outcome,[2],inactive
same,outcome,[3],inactive
same,outcome,[4],inactive
same,outcome,[6],inactive
same,outcome,[7],inactive
same,outcome,[16],inactive
same,outcome,[8],inactive
same,outcome,[9],inactive
same,outcome,[10],inactive
same,outcome,[11],inactive
same,outcome,[12],inactive
same,outcome,[13],inactive
N#Cc1nn(-c2c(Cl)cc(C(F)(F)F)cc2Cl)c(N)c1S(=O)C(F)(F)F (centres undefined),outcome,[2],inactive
same,outcome,[3],inactive
same,outcome,[4],inactive
same,outcome,[14],inactive
same,AC50,[7],31.1 µM (active)
same,outcome,[16],inactive
same,outcome,[9],inactive
same,AC50,[10],1.9 µM (active)
same,AC50,[13],1.89 µM (active)
